Reference: PubChem BioAssay
Values without a mark were called inactive. For some assays here: Measured potencies and affinities stand elsewhere. Active and inactive are the calls of the source. Unless noted, the rule behind the calls is not given here.

Key:
[1] = antimalarial activity against Dd2 strain (AID 2302;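 active = growth inhibition above 50% at the single 2 µM test dose, taken to imply half-maximal potency below 2 µM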;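 note: 0% = DMSO untreated growth and 100% = chloroquine plus artemisinin killed control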); conditions: P. falciparum Dd2 in RBCs, LDH growth readout, 72 h; at 2 µM; stronger effect = higher value
[2] = human hepatoma cell viability loss – ATP luminescence, cytotoxicity control for P. falciparum antimalarial project, primary screen (AID 2303;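 active = inhibition above 50%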;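 note: 0% = DMSO wells and 100% = digitonin-killed cells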); conditions: HepG2 viability, 24-48 h, at 10 µM, stronger effect = higher value
[3] = molecular target: L-lactate dehydrogenase (Plasmodium falciparum (isolate CDC / Honduras)) (UniProt Q27743); test: PfLDH activity inhibition – cell lysate, 3D7 strain, counter-screen for P. falciparum growth inhibition project (AID 2304);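 note: 0% = vehicle and 100% = reference inhibitor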; conditions: P. falciparum 3D7 crude extract, LDH APAD/NBT absorbance; at 2 µM; stronger effect = higher value
L-lactate dehydrogenase (Plasmodium falciparum (isolate CDC / Honduras)), sequence (Q27743 whole entry, looked up): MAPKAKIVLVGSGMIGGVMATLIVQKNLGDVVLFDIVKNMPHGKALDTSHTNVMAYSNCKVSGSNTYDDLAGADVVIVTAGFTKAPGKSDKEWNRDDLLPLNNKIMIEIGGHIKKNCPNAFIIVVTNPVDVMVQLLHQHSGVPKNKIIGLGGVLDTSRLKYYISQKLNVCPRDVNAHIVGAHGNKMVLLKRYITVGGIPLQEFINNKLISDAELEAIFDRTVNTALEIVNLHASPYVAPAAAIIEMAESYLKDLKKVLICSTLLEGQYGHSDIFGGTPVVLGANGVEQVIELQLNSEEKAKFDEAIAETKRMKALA

[4] = inhibition of 3D7 malaria parasite growth – strain 3D7 (AID 2306);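 note: 0% = DMSO wells and 100% = chloroquine plus artemisinin control wells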; conditions: P. falciparum 3D7 erythrocytic growth, LDH absorbance, 72 h; at 2 µM; stronger effect = higher value
[5] = molecular target: Calcium-dependent protein kinase 1 (Plasmodium falciparum (isolate 3D7)) (UniProt P62344); test: PfCDPK1 kinase inhibitors, biochemical, TCAMS library (AID 1159585; cut-off not given, nearly all actives have IC50 up to about 0.98 µM;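 note: inhibitors leave more ATP so luminescence rises with inhibition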); conditions: recombinant PfCDPK1, Kinase-Glo ATP depletion luminescence
Calcium-dependent protein kinase 1 (Plasmodium falciparum (isolate 3D7)), sequence (P62344 whole entry, looked up): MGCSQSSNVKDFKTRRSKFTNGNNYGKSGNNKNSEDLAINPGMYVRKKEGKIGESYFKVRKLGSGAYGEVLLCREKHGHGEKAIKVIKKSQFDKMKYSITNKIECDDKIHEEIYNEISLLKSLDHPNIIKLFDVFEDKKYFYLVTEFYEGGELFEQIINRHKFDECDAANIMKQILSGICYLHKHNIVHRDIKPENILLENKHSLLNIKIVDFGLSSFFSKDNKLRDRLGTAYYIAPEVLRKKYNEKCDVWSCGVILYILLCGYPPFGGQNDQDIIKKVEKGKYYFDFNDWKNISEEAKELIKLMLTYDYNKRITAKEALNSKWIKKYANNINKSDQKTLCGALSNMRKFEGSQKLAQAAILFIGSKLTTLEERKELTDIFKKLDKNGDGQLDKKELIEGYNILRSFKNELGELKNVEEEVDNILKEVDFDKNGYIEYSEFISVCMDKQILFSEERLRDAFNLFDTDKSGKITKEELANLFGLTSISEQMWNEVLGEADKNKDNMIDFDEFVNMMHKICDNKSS

[6] = molecular target: Plasmodium falciparum protein kinase 6 (PK6, PF3D7_1337100) (UniProt Q8IDW1); test: PfPK6 kinase inhibitors, biochemical, TCAMS library (AID 1159586); conditions: recombinant PfPK6, Kinase-Glo ATP depletion luminescence
Plasmodium falciparum protein kinase 6 (PK6, PF3D7_1337100), sequence (Q8IDW1 1-305): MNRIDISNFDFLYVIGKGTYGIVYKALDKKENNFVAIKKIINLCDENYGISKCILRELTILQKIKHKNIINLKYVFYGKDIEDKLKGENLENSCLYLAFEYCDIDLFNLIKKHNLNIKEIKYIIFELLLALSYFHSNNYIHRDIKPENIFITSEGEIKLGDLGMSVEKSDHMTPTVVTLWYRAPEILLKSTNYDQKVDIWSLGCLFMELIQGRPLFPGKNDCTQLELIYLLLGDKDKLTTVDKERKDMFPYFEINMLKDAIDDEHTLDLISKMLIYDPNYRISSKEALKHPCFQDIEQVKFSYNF

[7] = molecular target: Protein kinase 7 (PK7), Plasmodium falciparum 3D7 (PF3D7_0213400) (UniProt Q7YTF7); test: inhibition of Plasmodium PK7 catalytic activity – biochemical, TCAMS antimalarial set, Kinase-Glo luminescence (AID 1159587); conditions: recombinant PfPK7, Kinase-Glo ATP depletion luminescence
Protein kinase 7 (PK7), Plasmodium falciparum 3D7 (PF3D7_0213400), sequence (Q7YTF7 1-343): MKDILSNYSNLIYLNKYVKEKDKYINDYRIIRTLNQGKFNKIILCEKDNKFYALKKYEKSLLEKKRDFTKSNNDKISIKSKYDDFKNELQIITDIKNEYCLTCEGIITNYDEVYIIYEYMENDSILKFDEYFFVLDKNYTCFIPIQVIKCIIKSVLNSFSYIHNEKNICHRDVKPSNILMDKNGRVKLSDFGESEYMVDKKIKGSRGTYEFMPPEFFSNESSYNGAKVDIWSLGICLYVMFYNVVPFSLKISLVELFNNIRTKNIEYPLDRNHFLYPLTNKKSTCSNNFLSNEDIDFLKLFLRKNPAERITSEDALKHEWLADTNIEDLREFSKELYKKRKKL

[8] = molecular target: Calcium-dependent protein kinase 4 (Plasmodium falciparum (isolate 3D7)) (UniProt Q8IBS5); test: PfCDPK4 kinase inhibitors, biochemical, TCAMS library (AID 1159588; cut-off not given, nearly all actives have IC50 up to about 0.91 µM); conditions: recombinant PfCDPK4, Kinase-Glo ATP depletion luminescence
Calcium-dependent protein kinase 4 (Plasmodium falciparum (isolate 3D7)), sequence (Q8IBS5 whole entry, looked up): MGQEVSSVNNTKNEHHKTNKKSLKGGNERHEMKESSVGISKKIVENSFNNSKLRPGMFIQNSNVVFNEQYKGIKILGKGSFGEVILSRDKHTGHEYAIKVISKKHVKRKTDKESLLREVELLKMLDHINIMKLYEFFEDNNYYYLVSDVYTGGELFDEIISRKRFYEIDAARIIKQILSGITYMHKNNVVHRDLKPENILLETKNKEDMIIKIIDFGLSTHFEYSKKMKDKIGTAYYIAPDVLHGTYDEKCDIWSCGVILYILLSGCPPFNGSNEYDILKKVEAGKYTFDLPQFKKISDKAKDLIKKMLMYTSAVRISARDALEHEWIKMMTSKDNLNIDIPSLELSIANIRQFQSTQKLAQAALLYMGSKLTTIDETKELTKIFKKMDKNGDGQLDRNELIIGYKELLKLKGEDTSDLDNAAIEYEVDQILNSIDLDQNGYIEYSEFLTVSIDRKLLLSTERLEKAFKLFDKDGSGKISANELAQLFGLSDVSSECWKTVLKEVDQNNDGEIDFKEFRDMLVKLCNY

Structure (SMILES)	growth inhibition [1]	inhibition [2]	inhibition [3]	growth inhibition [4]	outcome [5]	outcome [6]	outcome [7]	outcome [8]
CC(C)NCc1ccc(-c2cccc(-c3nc4ccc(F)cc4[nH]3)c2)cc1	96% (active)	14%	-4%	101% (active)	inactive	inactive	inactive	inactive
Nc1n[nH]c(-c2ccccc2Nc2ccnc3cc(-c4nccs4)ccc23)n1	94% (active)	98% (active)	-2%	100% (active)	inactive	inactive	inactive	inactive
CNCCNCc1cccc(-c2ccc(-c3nc4ccccc4[nH]3)cc2)c1	27%	13%	-6%	99% (active)	inactive	inactive	inactive	inactive
O=C(C=Cc1ccc(-c2ccccc2)cc1)N1CCC(CCN2CCC(c3c[nH]c4ccccc34)CC2)CC1	16%	44%	2%	87% (active)	inactive	inactive	inactive	inactive
CCCCCCCC1CCN(C[C@H](O)c2ccnc3ccc(OC)cc23)CC1	81% (active)	23%	3%	94% (active)	inactive	inactive	inactive	inactive
CCN(CC)CCN(Cc1ccc(-c2ccc(C(F)(F)F)cc2)cc1)C(=O)Cn1c(/C=C/c2ccco2)nc(=O)c2ccccc21	86% (active)	28%	-2%	94% (active)	inactive	inactive	inactive	inactive
COc1ccc2nccc(NN=Cc3cccc(F)c3)c2c1	65% (active)	13%	2%	102% (active)	inactive	inactive	inactive	inactive
CCCCCCCNc1cc(C)nc2ccc(OC)cc12	100% (active)	30%	-2%	101% (active)	inactive	inactive	inactive	inactive
Cc1cc(NCCc2ccc(O)cc2)nc(NCC(c2ccccc2)c2ccccc2)n1	77% (active)	22%	1%	102% (active)	inactive	inactive	inactive	inactive
CCN(CC)CCOc1ccc(C(O)(C#CC(O)(c2ccc(OCCN(CC)CC)cc2)c2ccc([N+](=O)[O-])cc2)c2ccc([N+](=O)[O-])cc2)cc1 (stereo not given)	97% (active)	55% (active)	3%	98% (active)	inactive	inactive	inactive	inactive
Cc1cccc2[nH]c(-c3cccc(-c4cccc(NC(=O)C(C)CN5CCN(C)CC5)c4)c3)nc12 (stereo not given)	99% (active)	17%	1%	99% (active)	inactive	inactive	inactive	inactive
O=S(=O)(Nc1ccc(-c2ccc(CN3CCCC3)cc2)cc1)c1cccc2cccnc12	10%	37%	-8%	91% (active)	inactive	inactive	inactive	inactive
CC(C)N1CCN(CCCCNc2c3ccccc3nc3ccccc23)CC1	-4%	38%	-6%	100% (active)	inactive	inactive	inactive	inactive
CCc1nnc2sc(-c3cccc(NC(=O)c4ccc(C)c([N+](=O)[O-])c4)c3)nn12	46%	10%	4%	82% (active)	inactive	inactive	inactive	inactive
Cc1nc(N)nc(N)c1Oc1cccc(Cl)c1	-3%	49%	3%	94% (active)	inactive	inactive	inactive	inactive
O=C(c1ccc(-c2ccccn2)s1)N1CCc2cc3nccc(N4CCN5CCC[C@H]5C4)c3cc21	49%	-15%	-4%	96% (active)	inactive	inactive	inactive	inactive
CC(C)[C@H](NC(=O)c1ccc(O)c(-c2cccc(C(F)(F)F)c2)c1)C(=O)NCCN1CCCCC1	29%	3%	2%	99% (active)	inactive	inactive	inactive	inactive
Oc1cc(Nc2ccnc3cc(-c4cccc(CN5CCCCC5)c4)ccc23)c(F)cc1Cl	101% (active)	21%	-3%	101% (active)	inactive	inactive	inactive	inactive
COc1ccc(C(=O)Nc2cc(Br)c3c(c2)CNCC3)cc1Br	8%	25%	7%	97% (active)	inactive	inactive	inactive	inactive
Cc1cc(OCCN2CCCCC2)ccc1NC(=O)c1cccc2c(=O)n(Cc3ccc(Cl)cc3)cnc12	56% (active)	100% (active)	0%	88% (active)	inactive	inactive	inactive	inactive

Structure (SMILES)	growth inhibition [1]	inhibition [2]	inhibition [3]	growth inhibition [4]	outcome [5]	outcome [6]	outcome [7]	outcome [8]
Cc1cccn2c(=O)c3cc(C(=O)NC4CCCCC4)c(=N)n(CCCn4ccnc4)c3nc12	8%	1%	-1%	102% (active)	inactive	inactive	inactive	inactive
COCC(=O)Nc1nc2ccccc2[nH]1	1%	-14%	-5%	98% (active)	inactive	inactive	inactive	inactive
C=CCOC(=O)N1CCC(CNCc2cccc(-c3cccc(-c4nc5c(C)cccc5[nH]4)c3)c2)C1 (stereo not given)	69% (active)	22%	-2%	102% (active)	inactive	inactive	inactive	inactive
CCOC(=O)c1ccc(NC(=O)Nc2cccc(-c3cccc(-c4nc5ccccc5[nH]4)c3)c2)cc1	99% (active)	76% (active)	-3%	100% (active)	inactive	inactive	inactive	inactive
COc1ccc(Nc2ncc3c(-c4cccc(NC(=O)Cc5cccnc5)c4)c[nH]c3n2)cc1OC	85% (active)	27%	1%	98% (active)	inactive	inactive	inactive	inactive
Cc1cccc2[nH]c(-c3ccc(-c4ccc(CNCc5ccccc5)cc4)s3)nc12	87% (active)	22%	-1%	103% (active)	inactive	inactive	inactive	inactive
Cc1cccc(NC(=O)Nc2ccc(I)c(OCCN(C)C)c2)c1C	17%	13%	1%	96% (active)	inactive	inactive	inactive	inactive
C[C@@H]([C@@H](CCCCc1ccccc1)C(=O)N[C@H](C(=O)Nc1cccnc1)C(C)(C)C)N(O)C=O	98% (active)	0%	0%	98% (active)	inactive	inactive	inactive	inactive
Cn1cnc(CCNC(=O)c2cccc(-c3cccc(-c4nc5ccc(C(F)(F)F)cc5[nH]4)c3)c2)c1	45%	37%	4%	100% (active)	inactive	inactive	inactive	inactive
CCN(CC)CCN(Cc1ccc(-c2ccc(C(F)(F)F)cc2)cc1)C(=O)Cn1c(CCc2ccc(F)c(F)c2F)nc(=O)c2ccccc21	66% (active)	38%	-10%	97% (active)	inactive	inactive	inactive	inactive
CC(CN1CCN(C)CC1)C(=O)Nc1cccc(-c2ccc(-c3nc4ccccc4[nH]3)s2)c1 (stereo not given)	59% (active)	2%	2%	97% (active)	inactive	inactive	inactive	inactive
O=c1sn(-c2csc3ccccc23)c2ccccc12	54% (active)	14%	-6%	94% (active)	inactive	inactive	inactive	inactive
Oc1ccccc1CN[C@@H]1CCCC[C@H]1NCc1ccccc1O	66% (active)	53% (active)	2%	96% (active)	inactive	inactive	inactive	inactive
COc1ccc(NC(=O)[C@H](CC(C)C)Nc2cc(C)nc(Nc3ccccc3)n2)cc1	92% (active)	25%	-1%	101% (active)	inactive	inactive	inactive	inactive
Cc1cccc(-c2nn(-c3ccccc3)c3[nH]c(=O)c(CNC4CCCC4)cc23)c1	97% (active)	18%	-2%	98% (active)	inactive	inactive	inactive	inactive
COCCN1CCC(N(CC2(O)CCN(c3ccc(C(F)(F)F)cc3)CC2)C(=O)Cn2c(SCc3cccc(F)c3F)cc(=O)c3ccccc32)CC1	75% (active)	29%	5%	94% (active)	inactive	inactive	inactive	inactive
Cc1ccc(C=C2SC(=Nc3ccccc3)NC2=O)c(C)c1	90% (active)	1%	-2%	93% (active)	inactive	inactive	inactive	inactive
COc1c(C2CCN(CCCCNC(=O)c3ccc(-c4ccc(Cl)cc4)c(OCC(N)=O)c3)CC2)ccc2c1CCCC2	11%	43%	3%	97% (active)	inactive	inactive	inactive	inactive
CCc1cn2c3c(cc(C(=O)N[C@@H](Cc4ccccc4)[C@H](O)CNC4CCOCC4)cc13)N(CC(F)(F)F)S(=O)(=O)CC2	98% (active)	4%	-2%	98% (active)	inactive	inactive	inactive	inactive
Cc1noc(C)c1-c1ccc2c(Nc3nccc4ccccc34)c(C(N)=O)cnc2c1	99% (active)	100% (active)	1%	100% (active)	inactive	inactive	inactive	inactive
